CYP2C19 activ: activators of human cytochrome P450 2C19; P33261; 96,000 tested, under 10 active; recombinant CYP2C19, luciferin-H EGE luminescence; active compounds read high; 0 = fully inhibited enzyme, 1 = untreated enzyme; activation factor at 5 µM;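 active means activation factor of at least 2 at 5 µM in the primary screen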;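 further: 0 = wells with 2.5 mM tranylcypromine and 1 = vehicle-only wells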
CYP2C19 inhib: human CYP2C19 inhibition; P33261; CYP2C19 Supersomes, luciferin-H EGE luminescence, 30 min; inhibition, % at 5 µM; 96,000 tested, 21% active; AID 778;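 active means CYP2C19 inhibition above a set limit at 5 µM in the primary screen, cut at about 50% in these data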;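 further: plate controls were negative control wells for no effect and 2.5 mM tranylcypromine positive control for full effect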
CYP2C9 inh: inhibitors of human CYP2C9. P11712. CYP2C9 Supersomes, luciferin-H conversion, luminescence. inhibition, % at 5 µM. 96,000 tested, 20% active. AID 777;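 active means blocking of liver enzyme CYP2C9 beyond about 50% at 5 µM, limit read from the data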
Target sequence (P11712 whole entry, looked up): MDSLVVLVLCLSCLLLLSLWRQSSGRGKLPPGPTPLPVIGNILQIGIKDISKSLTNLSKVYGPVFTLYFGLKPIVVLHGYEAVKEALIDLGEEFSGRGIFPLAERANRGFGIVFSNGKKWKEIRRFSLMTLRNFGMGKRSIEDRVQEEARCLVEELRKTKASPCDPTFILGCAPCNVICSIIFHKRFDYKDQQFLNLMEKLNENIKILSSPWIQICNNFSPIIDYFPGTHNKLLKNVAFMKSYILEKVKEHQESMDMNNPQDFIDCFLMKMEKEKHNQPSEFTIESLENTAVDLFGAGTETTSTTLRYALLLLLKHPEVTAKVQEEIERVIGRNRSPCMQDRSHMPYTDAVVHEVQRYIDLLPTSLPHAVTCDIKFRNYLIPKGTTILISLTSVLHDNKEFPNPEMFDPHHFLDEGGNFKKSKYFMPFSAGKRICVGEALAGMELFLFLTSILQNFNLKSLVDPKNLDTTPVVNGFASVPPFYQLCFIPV
CYP2C9 activ: activators of human CYP2C9. activation factor at 5 µM. 96,000 tested, 1.4% active. recombinant CYP2C9, luciferin-H conversion, luminescence; active compounds read high; factor 1 = untreated enzyme, 0 = blocked. AID 1024;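 active means activation factor of 2 or more for CYP2C9 at a 5 µM dose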;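 further: 0 = sulfaphenazole-blocked wells and 1 = vehicle-only wells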
sEH inh: blocks human soluble epoxide hydrolase activity | AID 707 | P34913 | 91,000 tested, 0.34% active | recombinant human sEH enzymatic activity assay | inhibition, % at 2 µM; in the data active means inhibition above about 80%
sEH act: soluble epoxide hydrolase (human) activation; purified human sEH enzymatic activity, activator screen; activation, % at 2 µM; 91,000 tested, 0.04% active; in the data active means activation above about 37%
* = called active by the depositor; . = no result shown. Rows were chosen to be rich in hits. Some 27% of all compounds tested hit in one or more screens of this group.

SMILES | CYP2C19 activ | CYP2C19 inhib | CYP2C9 inh | CYP2C9 activ | sEH inh | sEH act
Cc1cc(C)c(NC2=CC(=O)CC(C)(C)C2)c(C#N)c1 | 1 | 4 | 14 | 0.9 | 11 | -10
COc1ccc(C2C(C(C)=O)=C(O)C(=O)N2CCCn2ccnc2)cc1OC (centres undefined) | 1 | 5 | 18 | 0.8 | . | .
CC(C)(C)c1cc(NC(=O)c2cc(F)c(F)c(F)c2F)no1 | 1.1 | -12 | -10 | 1.1 | . | .
CCN(CC)c1ccc(C(=O)OCC(=O)NCC2CCCO2)cc1 (centres undefined) | 0.6 | 41 | 26 | 0.7 | 0 | 0
O=C(Nc1nccs1)C(=O)c1c[nH]c2ccccc12 | 0.4 | 63* | 18 | 0.8 | 11 | -9
O=C(Nc1ccc(F)cc1F)N1CCN(c2ncccn2)CC1 | 0.3 | 70* | 14 | 0.9 | . | .
Cc1csc(SCC(=O)Nc2ccccn2)n1 | 0.7 | 33 | 1 | 1 | 7 | -9
O=C(CSc1n[nH]c(-c2ccccc2Br)n1)NC(=O)NCc1ccco1 | 0.6 | 36 | 59* | 0.4 | . | .
Cc1ccc(SCCC(=O)NCC2CCCO2)cc1 (centres undefined) | 0.7 | 27 | 7 | 0.9 | 0 | -2
O=C(CSc1nnc2c(Cl)cc(Cl)cn12)N1CCN(S(=O)(=O)c2ccccc2)CC1 | 0.9 | 6 | -12 | 1.1 | 8 | -7
CC(Nc1c([N+](=O)[O-])c(=O)oc2ccccc12)C(Cl)c1ccccc1 (centres undefined) | 0 | 97* | 33 | 0.7 | 2 | 1
O=C(/C=C/c1cc([N+](=O)[O-])ccc1OC(F)F)NCc1ccc(F)cc1 | 0.7 | 34 | -7 | 1.1 | 1 | -3
Cc1ccc(NC(=O)c2ccc(CNc3c(N4CCOCC4)c(=O)c3=O)cc2)cc1 | 0.9 | 6 | 18 | 0.8 | . | .
COC(=O)c1[nH]c2cc(OC)ccc2c1N | 0.8 | 22 | 3 | 1 | 27 | -26
COc1cc(-c2nn3c(-c4ccco4)nnc3s2)cc(OC)c1OC | 1 | 1 | 28 | 0.7 | . | .
COCCn1c(CN2CCN(c3cccc(Cl)c3)CC2)nc2c1c(=O)n(C)c(=O)n2C | 0.6 | 44 | 77* | 0.2 | -4 | 6
CSc1ccccc1NS(=O)(=O)c1ccc2c(c1)OCCO2 | 0.2 | 79* | -170 | 2.7* | -20 | 24
Cc1cccc(NC(=O)CSc2nc3ccc(N4C(=O)c5ccccc5C4=O)cc3s2)c1C | 0.7 | 30 | 70* | 0.3 | -1 | 3
O=C(N/N=C/c1c(Nc2cccc(C(F)(F)F)c2)nc2ccccn2c1=O)c1ccccc1 | 0.8 | 19 | 10 | 0.9 | -5 | 2
CCSc1nnc2n(N)c(=O)c3ccccc3n12 | 1 | -4 | -9 | 1.1 | -4 | 4
CCCc1cc(=O)oc2cc(C)c3c(C)coc3c12 | 0.5 | 53* | 30 | 0.7 | 11 | -11
CCCNS(=O)(=O)c1ccc(NC(=O)Cc2cccs2)cc1 | . | . | . | . | 8 | -5
Cn1c(SCC(=O)N2CCN(c3cccc(Cl)c3)CC2)nnc1-c1ccncc1 | 1 | -2 | -1 | 1 | 2 | -4
CC1Cc2ccccc2N1Cc1nc2cc(C(F)(F)F)ccc2c(=O)[nH]1 (centres undefined) | 0.6 | 43 | 51* | 0.5 | 5 | -5
CCn1c(SCc2nc3ccccc3c(=O)[nH]2)nnc1-c1ccncc1 | 0.1 | 94* | 37 | 0.6 | 1 | -2
SMILES | CYP2C19 activ | CYP2C19 inhib | CYP2C9 inh | CYP2C9 activ | sEH inh | sEH act
CCOC(=O)Cn1cc(C(=O)c2ccco2)c2ccccc21 | 0.2 | 81* | 84* | 0.2 | 3 | -2
O=C(Nc1cccnc1Cl)c1ccc(S(=O)(=O)N2CCCCCC2)cc1 | 1.1 | -8 | 27 | 0.7 | 19 | -17
CC1=CC(C)(C)Nc2ccc(OC(=O)CN3C(=O)c4cccc5cccc(c45)C3=O)cc21 | 0.7 | 27 | 40 | 0.6 | -18 | 21
CCOC(=O)c1c(C)[nH]c(C(C)=O)c1C | 0.5 | 51* | 56* | 0.4 | -4 | 5
O=C(COc1ccc2ccccc2c1Br)Nc1ncn[nH]1 | 0.4 | 56* | 9 | 0.9 | . | .
N#C/C(=C1\C(=O)Nc2c(Cl)cc(Cl)cc21)c1nnc2n1CCCCC2 | 1.1 | -5 | 4 | 1 | -9 | 9
Cc1ccc(NC(=O)CSc2nnc(Cc3cccn3C)n2-c2ccc(F)cc2)c(C)c1 | 0.8 | 22 | 68* | 0.3 | 61 | -60
CCOC(=O)C1CCCN(C(=O)c2cc3nc(-c4cccc(OC)c4)cc(C(F)(F)F)n3n2)C1 (centres undefined) | 0.1 | 86* | 84* | 0.2 | . | .
CCn1c(SCC(=O)Nc2ccc3c(c2)OCO3)nnc1-c1ccccc1O | 0.2 | 76* | 79* | 0.2 | 14 | -10
O=C(O)C1C2CCC(O2)C1C(=O)NCCC1=CCCCC1 (centres undefined) | 0.8 | 17 | 5 | 1 | -7 | 6
Cc1cc(C)nc(SCCn2c(N3CCCCC3)nc3c2c(=O)n(C)c(=O)n3C)n1 | 1.1 | -10 | 11 | 0.9 | -1 | 2
Cc1noc(C)c1COc1ccc(C(=O)OCC(=O)c2ccc3c(c2)OCCO3)cc1 | 1.2 | -18 | -8 | 1.1 | 18 | -19
CN(/C(=N\S(=O)(=O)c1ccccc1)C(F)(F)F)c1ccccc1 | 0.7 | 29 | -3 | 1 | -13 | 14
COc1ccccc1NC(=O)COC(=O)c1ccc(S(=O)(=O)NCc2ccco2)cc1 | 0.9 | 7 | 82* | 0.2 | 5 | -5
COc1ccccc1C(c1nnnn1Cc1ccccc1)N1CCN(c2nc3ccccc3s2)CC1 (centres undefined) | 0.5 | 47 | 56* | 0.4 | . | .
O=C(CCN1C(=O)CSC1=O)Nc1ccccc1 | 1 | -5 | -11 | 1.1 | . | .
Cc1ccc(SCCNC(=O)CN2C(=O)c3ccccc3S2(=O)=O)cc1 | 0.4 | 61* | 79* | 0.2 | . | .
COC(=O)c1nc(-c2ccc(C)cc2)oc1N(C)C | 0.9 | 15 | -144 | 2.4* | 6 | -3
COc1ccc(C)cc1NC(=O)NCCC1=CCCCC1 | 0.2 | 83* | 2 | 1 | 7 | -9
CCOC(=O)c1cccc(NC(=O)CS(=O)(=O)Cc2nc(-c3cccc(OC)c3)oc2C)c1 | 0.6 | 45 | 76* | 0.2 | . | .
CC1(C)CC(=O)c2sc(N3CCCCC3)nc2C1 | 0.4 | 58* | 26 | 0.7 | 7 | -8
COc1ccc(N2Cc3ccccc3C2)cc1Cl | 0.9 | 12 | 58* | 0.4 | -12 | 11
CCSc1nc(O)c(C2OC(=O)c3c2ccc(OC)c3OC)c(=O)n1CC (centres undefined) | 0.8 | 15 | 18 | 0.8 | -5 | 4
CCOC(=O)CNC(=O)C(NC(=O)C1CCC(C)CC1)C(C)CC (centres undefined) | 0.9 | 7 | -1 | 1 | . | .
CCCOC(=O)c1ccc(-c2c(C)noc2-c2ccc(OC)cc2O)o1 | 0.2 | 81* | 92* | 0.1 | 4 | -8
O=C1CCCc2c1cc(C(=O)NCCCN1CCOCC1)c(=O)n2-c1ccc(Cl)cc1 | 0.9 | 8 | 4 | 1 | 6 | -6
